Shown are actives, neighbours in structure and some others; about 0.99% of the full set was active somewhere.
AMA1 RON2 block – inhibitors of Plasmodium falciparum AMA1-RON2 interaction; AlphaScreen AMA1-biotinylated RON2 peptide binding; Potency, µM (titrated, usually from 58.2 µM), for inactives: at the highest dose activity change, negative = inhibition, hits mostly inhibitors; 360,000 tested, 0.2% active; AID 720542;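 further: 0% = vehicle wells and -100% = peptide control; nearly all actives have a fitted effect of over 45% in size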
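AMA1 (3D7) with his tag at 25 nM final met compounds first, then biotinylated RON2 peptide at 25 nM; detection used donor plus acceptor beads, 10 µg/mL apiece, read by AlphaScreen after 30 min at room temperature.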
SARS PLP yeast – inhibitors of SARS-CoV papain-like protease in yeast; S. cerevisiae expressing SARS-CoV PLpro, growth rescue; Potency, µM (doses to about 32.9 µM), inactives show top-dose activity, positive = growth rescue, hits mostly activators; 330,000 tested, 0.19% active; calls by dose curve; further: 0% is about no effect; nearly all actives have a fitted effect of over 55% in size
AmpC no deterg – inhibitors of E. coli AmpC beta-lactamase without detergent; P00811; AmpC nitrocefin hydrolysis, absorbance 480 nm, 0.0001% Triton; Potency, µM (highest dose often 57.1 µM), for inactives: top-dose activity change, negative = inhibition, actives largely listed as inhibitors; 330,000 tested, 0.52% active; AID 485341;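 further: plate controls were no compound for no effect and no enzyme for full effect; nearly all actives have a fitted effect of over 20% in size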
Target sequence (P00811 whole entry, looked up): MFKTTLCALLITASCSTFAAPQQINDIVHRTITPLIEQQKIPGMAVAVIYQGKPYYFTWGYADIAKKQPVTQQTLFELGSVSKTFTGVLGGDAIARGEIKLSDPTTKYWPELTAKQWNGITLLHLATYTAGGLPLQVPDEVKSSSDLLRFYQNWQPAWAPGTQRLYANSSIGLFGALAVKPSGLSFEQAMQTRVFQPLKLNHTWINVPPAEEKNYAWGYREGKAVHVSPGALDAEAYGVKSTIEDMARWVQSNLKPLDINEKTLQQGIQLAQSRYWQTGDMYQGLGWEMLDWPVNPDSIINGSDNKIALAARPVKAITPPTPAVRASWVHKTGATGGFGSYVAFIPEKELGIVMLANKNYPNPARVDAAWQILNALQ
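AmpC (5.3 nM in the dispensed reagent) in 20 mM phosphate pH 7.0 with 0.01% (detergent screen) or 0.0001% Triton X-100 was preincubated with compounds for 15 min at room temperature. Nitrocefin was then added from an 800 uM solution, and hydrolysis was followed at 480 nm.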
NS1 function inh – inhibitors of influenza NS1 protein function. Potency, µM (highest dose often 46.1 µM), for the others: at the highest dose activity, positive = more growth. 270,000 tested, 0.4% active. AID 2326; calls by dose curve; further: actives are rising curves; nearly all actives have a fitted effect of over 50% in size
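A cell-based growth assay was used: compounds that relieve NS1-induced slow growth of budding yeast raise OD600. Assay medium was yeast nitrogen base with ammonium sulphate and -URA supplement, pH 6.0, with 2% galactose.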
AmpC inh detg – AmpC beta-lactamase inhibition with detergent present | P00811 | AmpC hydrolysis of nitrocefin, absorbance 480 nm, 0.01% Triton | Potency, µM (doses to about 114 µM), without a hit: top-dose activity change, negative = inhibition, most hits filed as inhibitors | 370,000 tested, 0.041% active | AID 485294;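 further: 0% = no-compound wells and -100% = no-enzyme wells; nearly all actives have a fitted effect of over 25% in size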
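20 mM phosphate pH 7.0 + 0.01% (detergent screen) or 0.0001% Triton X-100; 5.3 nM AmpC reagent; cpd preinc 15 min RT; nitrocefin (800 uM stock) to start; A480 q20 s × 4 min; Activity was normalised to no-enzyme and no-compound control wells.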
* marks the source's active call; other numbers are inactive results; u = inconclusive; x = no result shown; [ ] = dose if it differs, or a comment. Unless noted, the call rests on the fitted dose curve; in most records, active means well fitted curve in the direction sought with a large enough effect; inconclusive means small, poorly fitted or top-dose-only effect, or another doubt; inactive means no such curve, though single readings can be large; an effect the other way counts as inactive or inconclusive. Potency means the concentration at half of the fitted maximal effect.

SMILES | AMA1 RON2 block | SARS PLP yeast | AmpC no deterg | NS1 function inh | AmpC inh detg
CC1Cc2nc(SCC(=O)N3CCN(c4ccccc4)CC3)n(C)c(=O)c2S1 (stereo not given) | -8% | -17% | 1.6µM* | -21% | u
Cc1nnc(Sc2cc(NCCCO)c([N+](=O)[O-])c3nonc23)s1 | 1% | 3% | 28µM* | -7% | u
Oc1c(N=Nc2ccc(F)cc2)ccc2ccccc12 | 1.8µM* | 3% | -9% | 14% | -12%
O=C1NC[C@H](Cc2ccc(O)cc2)N(C[C@H]2CCCN2C[C@H](Cc2ccc(O)cc2)N2C[C@H](Cc3ccc(O)cc3)N(CCc3ccccc3)C(=O)C2=O)C1=O | 32µM* | x | x | x | x
Cc1cc(N2C(=O)CC(N3CCN(c4ccc(C(=O)c5cccs5)cc4)CC3)C2=O)no1 (stereo not given) | -7% | -6% | 0.5µM* | -32% | 0%
Cc1ccc(NC(=O)CSc2nc(O)cc(=O)n2-c2ccc(C)cc2)cc1 | 0% | 0% | 13µM* | 18% | 11%
Cc1c(-c2ccc(Br)cc2)nc2ccccn12 | -10% | -45% | -9% | -22% | -8%
N#CCC(=O)N/N=C\c1cccc(OC/C=C/c2ccccc2)c1 | 0% | -5% | 13µM* | 27% | 1%
CCCCCc1cc(=O)oc2c(C(CCN(CC)CC)c3ccc(N(C)C)cc3)c(OC)cc(OC)c12 (stereo not given) | 25µM* | 8% | 206% | 11% | 8%
COc1cc(/C=C/C(=O)OCC(=O)NC(=O)NCc2ccco2)ccc1OC(F)F | -24% | -13% | 20µM* | x | x
Cc1nc2ccn(Cc3cccs3)c(=O)c2cc1C(=O)NCc1ccc(Br)cc1 | x | x | x | x | -4%
CCCCN(C)C(=O)CS(=O)(=O)Cc1nc(-c2cccc(OC)c2)oc1C | 2% | 8% | 11µM* | -6% | u
O=c1[nH][nH]c2cc(=O)n(-c3cccc(C(F)(F)F)c3)nc12 | 57% | 0% | 20µM* | x | 2%
O=C1CC(NS(=O)(=O)c2cccs2)CN1c1ccc(F)cc1 (stereo not given) | 6% | 2% | 32µM* | x | u
Cc1ccc(C(=O)CC(=O)COc2ccc(Cl)cc2C)cc1 | 97% | u | 2.2µM* | -1% | u
COc1ccc(CNC(=O)c2ccc(NC(=O)N3CCSc4ncccc43)cc2)c(OC)c1 | x | x | x | x | 3%
O=C(N/N=C/c1ccc(O)cc1O)c1ccc(CN2C(=O)c3cccc4cccc2c34)cc1 | 54% | 6% | 7.1µM* | 3% | 1%
Cc1ccc(-c2csc(NC(=O)CSc3nc(C)cc(=O)[nH]3)n2)cc1 | 1% | u | 14µM* | -55% | -8%
Cc1nc(-c2ccc(Cl)cc2)sc1CCNC(=O)c1ccc(C(F)(F)F)cc1 | x | x | x | x | 13%
Cc1nn(-c2ccc(F)cc2)c(Cl)c1/C=N/NC(=O)c1cccs1 | -10% | -10% | 28µM* | 9% | -1%
O=c1[nH]nc(SCc2nnc(-c3ccc([N+](=O)[O-])cc3)o2)n1C1CCCCC1 | 3.2µM* | 1% | 1% | -5% | 11%
CCOc1cc(/C=C2\N=C(C)OC2=O)cc(Cl)c1OCC(=O)OC | -4% | x | x | x | x
C[n+]1c(/C=C\c2ccc(O)c3ncccc23)[se]c2ccccc21 | x | x | x | 2% | x
O=C(COC(=O)c1ccc(Cl)nc1)Nc1ccc(S(=O)(=O)N2CCCC2)cc1 | -4% | -35% | -28% | -8% | -18%
O=C(Nc1ccc(F)cc1F)Nc1sccc1-c1nc2ccccc2s1 | 39% | 1% | 7.9µM* | 7% | 7%
SMILES | AMA1 RON2 block | SARS PLP yeast | AmpC no deterg | NS1 function inh | AmpC inh detg
O=C(c1ccc(S(=O)(=O)N2CCCC2)cc1)N1CCCCC1 | -11% | -2% | -6% | x | -8%
O=C(CNc1ccccc1)N/N=C/c1cc([N+](=O)[O-])ccc1N1CCCC1 | -2% | u | 7.9µM* | 6% | 0%
Cc1noc(/C=C/c2ccccc2F)c1S(=O)(=O)N1CCC(C(=O)Nc2ccc(C#N)cc2)CC1 | x | x | x | x | -2%
COC(=O)NCc1c(C)nn(-c2ccccc2)c1-n1cccc1 | x | x | x | x | -7%
COc1ccccc1CNC(=O)CCC1N=C2c3ccccc3N=C(SCc3ccc(Cl)cc3)N2C1=O (stereo not given) | x | x | x | x | 5%
COc1ccc(OC)c(S(=O)(=O)N2CCN(c3ncccn3)CC2)c1 | 3% | 1% | 25% | -7% | -3%

Source: PubChem (National Center for Advancing Translational Sciences (NCATS))
